{"source": "the supplement of paper PMC10338343", "note": "± gives the standard deviation.", "data": [{"test_system": "MILI (PIWIL2) piRISC loaded with piRNA #1 (26 nt)", "assay": "pre-steady-state target cleavage rate (min^-1); guide: piRNA #1 5'p-UGAGGUAGUAGGUUGUAUAGUAUCCA; MIWI and MILI are mouse PIWI proteins and EfPiwi is from a freshwater sponge; tags in brackets are library labels; higher = faster piRNA-guided slicing of the target", "settings": "auxiliary factor: 500 nM mouse GTSF1", "summary_of_the_method": "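A transcribed, DNA-blocked target RNA library (0.1 nM) and 1 nM active affinity-purified piRISC bearing one synthetic guide were incubated in HEPES–potassium acetate buffer at 33 °C for 0–8 or 0–960 min, either with or without 500 nM GTSF1 partner protein. Uncleaved targets were sequenced, normalised to depth and to weakly complementary targets, and pooled over three trials, with k3 capped at 0.0001 min^-1. The pre-steady-state cleavage rate was derived with a burst-and-steady-state fit.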", "values": [{"sequence": "GGAGACCUAUGUAUACAACCUACUAUCCUCA", "pre-steady-state target cleavage rate": "0.0887 ± 0.011"}, {"sequence": "GGAGACCUAUGUAUACAACGUAGUACCUCA", "pre-steady-state target cleavage rate": "0.0032 ± 0.0023"}, {"sequence": "GGAGACCUAUGUAUACAACCUACUAACUCA", "pre-steady-state target cleavage rate": "0.0355 ± 0.0081"}, {"sequence": "GGAGACCUUACUAUACAACCUACUUCCUGA", "pre-steady-state target cleavage rate": "0.0269 ± 0.0086"}, {"sequence": "GGAGACCUAUGAUAACAACCUACUACUUCA", "pre-steady-state target cleavage rate": "0.00299 ± 0.0028"}, {"sequence": "GGAGACCUAUGAUAACAACCUACUACCUCC [g2:g16:cont:t1C]", "pre-steady-state target cleavage rate": "0.00493 ± 0.0021"}, {"sequence": "GGAGACCUAUGAUAACAACCUACUACCGUCA", "pre-steady-state target cleavage rate": "0.00366 ± 0.0026"}, {"sequence": "GGAGACGAUACUAUAGAACCUACAACCUCA", "pre-steady-state target cleavage rate": "0.0115 ± 0.0039"}, {"sequence": "GGAGACCUAACUAUUCAUCCUACUACCUCA", "pre-steady-state target cleavage rate": "0.322 ± 0.043"}, {"sequence": "GGAGACCAUACUAUACAACCUACUACCUUCA", "pre-steady-state target cleavage rate": "0.2 ± 0.018"}, {"sequence": "GGAGUGGAUACUAUACAACCUACUACUUCA", "pre-steady-state target cleavage rate": "0.103 ± 0.0082"}, {"sequence": "GGAGACCUAUGAUAACAACCUACUACCUCCA", "pre-steady-state target cleavage rate": "0.00565 ± 0.0022"}, {"sequence": "GGAGAGGAUAGUAUAGAACCUACUACCUCA", "pre-steady-state target cleavage rate": "0.0708 ± 0.012"}, {"sequence": "GGAGACCUAACUAUACAACCUACGUACCUCA", "pre-steady-state target cleavage rate": "0.0356 ± 0.015"}, {"sequence": "GGAGACCUUACUAUACUACGUACUACCUCA", "pre-steady-state target cleavage rate": "0.0307 ± 0.0046"}, {"sequence": "GGAGACCUAUCAAUACAACCUAGUACCUCA", "pre-steady-state target cleavage rate": "0.00718 ± 0.0036"}]}]}
